This passage reports growth results from PubChem BioAssay (NCI).

Each structure is given as a SMILES string. The panel holds about 83,000 compounds, 20% with a hit somewhere; the sample as a whole holds those more often.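 Note: values are percent growth. 100 is the growth of untreated cells, values between 100 and 0 indicate rising inhibition; between -100 and 0 indicates cell death.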 Values without a mark were called inactive. Calls of active or inactive are those of the source. Rule for the calls: active = growth percent below 10; inactive = the rest.

Test systems include NCI-H23 lung; NCI-H226 lung; NCI-H322M lung; HOP-62 NSCLC; NCI-H460 lung; HOP-92 NSCLC; A549/ATCC NSCLC; 786-0 renal; COLO 205 colon; DU-145 prostate; K-562 leukemia; MALME-3M melanoma; MDA-MB-231 breast; RXF 393 renal; SF-268 CNS; SF-295 CNS; SF-539 CNS; UACC-257 melanoma; M14 melanoma.
Holding throughout (assay): NCI-60 one-dose screen, 48 h (100 = growth as untreated, 0 = no growth, -100 = all killed)
Holding throughout (settings): 10 µM unless noted

Consider `CCCCCCCCO/N=C\c1c2c(O)c3c(O)c(C)c4c(c3c1O)C(=O)C(C)(O/C=C\C(OC)C(C)C(OC(C)=O)C(C)C(O)C(C)C(O)C(C)/C=C\C=C(\C)C(=O)N2)O4` (stereo unspecified), for which the growth is 22.2% with NCI-H23 lung; 28% in the assay with NCI-H226 lung; 45.9% in the assay with NCI-H322M lung; 36% with HOP-62 NSCLC; 3.79% (active) in the assay on NCI-H460 lung; -4.97% (active) in the assay on HOP-92 NSCLC. Further, the growth in the assay with A549/ATCC NSCLC is 17.4%; in the assay on 786-0 renal, 27.9%; in the assay with COLO 205 colon, 4.9% (active); in the assay on DU-145 prostate it was 32.9%; in the assay with K-562 leukemia, 16.7%; with MALME-3M melanoma, 40.7%. Also, the growth is 12.7% in the assay on MDA-MB-231 breast; 38.7% with RXF 393 renal; 43.1% in the assay with SF-268 CNS; 4.44% (active) in the assay on SF-295 CNS; 42.9% in the assay with SF-539 CNS; 8.62% (active) with UACC-257 melanoma. The growth with M14 melanoma is 27%.

In the case of `CCCCN1C=CCN(CCCC)C1`, the growth in the assay with NCI-H23 lung was 65.4%; in the assay with NCI-H226 lung, 82.9%; with NCI-H322M lung, 75%; in the assay on HOP-62 NSCLC it was 84.1%; in the assay on NCI-H460 lung, 50.1%; in the assay on HOP-92 NSCLC, 50.2%. Moreover, the growth was 66.7% with A549/ATCC NSCLC; 73.9% with 786-0 renal; 30.4% with COLO 205 colon; 71.8% in the assay with DU-145 prostate; -22.1% (active) in the assay with MALME-3M melanoma; 75.2% with MDA-MB-231 breast. Further, the growth with RXF 393 renal was 113%; in the assay on SF-268 CNS, 58%; in the assay on SF-295 CNS, 55.6%; in the assay with SF-539 CNS, 78.6%; in the assay on UACC-257 melanoma it was 10.8%; in the assay on M14 melanoma it was 46%.

Take `C#Cc1cccc(NC(=O)c2cccc(NC(=O)CCl)c2)c1`: the growth with NCI-H23 lung was -77.6% [8.25 µM] (active); with NCI-H226 lung, -32% [8.25 µM] (active); in the assay with NCI-H322M lung it was 58.8% [8.25 µM]; in the assay with HOP-62 NSCLC, -24.9% [8.25 µM] (active); in the assay with NCI-H460 lung, -60.8% [8.25 µM] (active); in the assay with HOP-92 NSCLC, -65.3% [8.25 µM] (active). Moreover, the growth was 1.7% [8.25 µM] (active) in the assay with A549/ATCC NSCLC; -71.8% [8.25 µM] (active) in the assay on 786-0 renal; -53% [8.25 µM] (active) in the assay on COLO 205 colon; 4.82% [8.25 µM] (active) in the assay with DU-145 prostate; -80.3% [8.25 µM] (active) in the assay with MALME-3M melanoma; -80.5% [8.25 µM] (active) in the assay with MDA-MB-231 breast. The growth with RXF 393 renal was -20.9% [8.25 µM] (active); in the assay with SF-268 CNS, 8.4% [8.25 µM] (active); with SF-295 CNS it was 21.9% [8.25 µM]; in the assay with SF-539 CNS, -97.1% [8.25 µM] (active); in the assay with UACC-257 melanoma, 28.1% [8.25 µM]; in the assay with M14 melanoma it was 0.864% [8.25 µM] (active).

As for `O=C(O)c1ccc2c(c1)C(=O)N(Cc1ccccc1)C2=O`, the growth in the assay on NCI-H23 lung is 98.5%; in the assay on NCI-H226 lung, 92.7%; in the assay on NCI-H322M lung it was 96%; with HOP-62 NSCLC, 95.8%; with NCI-H460 lung it was 102%; in the assay on HOP-92 NSCLC it was 86.2%. The growth with A549/ATCC NSCLC is 101%; with 786-0 renal, 95.5%; in the assay on COLO 205 colon, 107%; with DU-145 prostate, 102%; in the assay on MALME-3M melanoma, 97.4%; with MDA-MB-231 breast, 101%. Also, the growth is 103% in the assay with RXF 393 renal; 98% in the assay on SF-268 CNS; 95% in the assay with SF-295 CNS; 103% in the assay with SF-539 CNS; 74.2% with UACC-257 melanoma; 100% in the assay with M14 melanoma.

Take `CC(=O)c1cc2c(N)c(C(=O)Nc3cccc4ccncc34)sc2nc1C`: the growth with NCI-H23 lung was 102%; in the assay with NCI-H226 lung, 104%; in the assay with NCI-H322M lung, 105%; in the assay on HOP-62 NSCLC it was 91.8%; with NCI-H460 lung it was 104%; with HOP-92 NSCLC, 75.2%. Besides, the growth in the assay with A549/ATCC NSCLC is 97.9%; in the assay with 786-0 renal it was 98.5%; in the assay on COLO 205 colon, 102%; with DU-145 prostate it was 109%; in the assay on K-562 leukemia, 82.2%; in the assay on MALME-3M melanoma, 101%. Besides, the growth in the assay with MDA-MB-231 breast was 93%; with RXF 393 renal, 104%; in the assay with SF-268 CNS, 98.5%; in the assay on SF-295 CNS it was 85%; with SF-539 CNS, 94.1%; with UACC-257 melanoma, 96.2%. Also, the growth in the assay with M14 melanoma is 75.8%.

`COC(=O)C1=C(C(=O)ON)C2C=CC1(C(Cc1ccccc1)Nc1ccccc1)O2` (stereo unspecified): the growth is 89.4% with NCI-H23 lung; 107% with NCI-H226 lung; 93.3% in the assay on NCI-H322M lung; 105% in the assay with HOP-62 NSCLC; 103% with NCI-H460 lung; 46.5% in the assay on HOP-92 NSCLC. In addition, the growth in the assay on A549/ATCC NSCLC is 96.1%; with 786-0 renal it was 93%; in the assay with COLO 205 colon, -72% (active); in the assay with DU-145 prostate, 73.9%; with K-562 leukemia, -1.55% (active); with MALME-3M melanoma it was -74% (active). In addition, the growth in the assay with MDA-MB-231 breast was 103%; in the assay on RXF 393 renal it was 92.1%; with SF-268 CNS, 95%; in the assay with SF-295 CNS, 103%; with SF-539 CNS, 90%; in the assay on UACC-257 melanoma, 87.8%. The growth in the assay on M14 melanoma is 76.3%.

Turning to `O=C1NN(C(=O)c2ccccc2)C(c2ccc(Cl)c(Cl)c2)=C/C1=C\c1ccc([N+](=O)[O-])cc1`, the growth is 85.3% with NCI-H23 lung; 88.7% with NCI-H226 lung; 98% with NCI-H322M lung; 101% in the assay with HOP-62 NSCLC; 83% in the assay with NCI-H460 lung; 3.02% (active) in the assay with HOP-92 NSCLC. Moreover, the growth in the assay on A549/ATCC NSCLC was 96.2%; in the assay on 786-0 renal it was 102%; in the assay with DU-145 prostate, 108%; in the assay with MALME-3M melanoma, 88.3%; with MDA-MB-231 breast, 80.4%; with RXF 393 renal, 74.3%. The growth in the assay on SF-268 CNS is 74.8%; with SF-295 CNS it was 88.5%; in the assay on SF-539 CNS, 90.5%; in the assay on UACC-257 melanoma it was 96.5%; in the assay with M14 melanoma, 41.8%.

On to `O=C1/C=C/[C@@H](O)[C@@H]2C[C@@H](O)C[C@H]2/C=C/CCC[C@H](CCc2cccc3ccccc23)O1`, for which the growth is -36% (active) in the assay with NCI-H23 lung; -62% (active) in the assay with NCI-H226 lung; 25.2% in the assay with NCI-H322M lung; 21.8% in the assay on HOP-62 NSCLC; 12.2% in the assay with NCI-H460 lung; 46.5% in the assay with HOP-92 NSCLC. The growth in the assay on A549/ATCC NSCLC is 19.3%; with 786-0 renal, -44.7% (active); in the assay with COLO 205 colon it was -91.9% (active); with DU-145 prostate, 19%; in the assay on MALME-3M melanoma it was -17.7% (active); with MDA-MB-231 breast, -41.2% (active). The growth is -30.9% (active) in the assay with RXF 393 renal; 16.6% in the assay with SF-268 CNS; 7.76% (active) in the assay with SF-295 CNS; 21.7% with SF-539 CNS; 26.1% in the assay with UACC-257 melanoma; 5.14% (active) in the assay with M14 melanoma.
